Where “and” joins values, the source holds several entries; their conditions need not be identical. Equal values may be shown once. Screen size: about 5,500 compounds; about 2,000 (36%) were called active. Another 18% or so got no clear call; they are omitted. Cut-off read from the data, not from the text of the source: active = normalized growth mostly below about 0.91 (no sharp cut-off); inconclusive = no clear call, values can overlap the other calls; inactive = mostly above about 0.92. The list shows a part of the results.
Assay: chemical genetic growth profiling, strain panel (AID 1159580);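 note: tested at 20 µM; growth read once vehicle control cultures reached saturation at 30 °C; 1 = growth at the plate median or of vehicle wells; lower values mean less growth of the strain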
Settings: S. cerevisiae deletion strains, growth OD

Measured: normalized growth

CC(Oc1ccccc1)C(=O)N[C@@H]1C(=O)N2[C@@H]1SC(C)(C)[C@@H]2C(=O)O (some centres not stated)
inactive: locus YAL013W, strain DEP1, active compounds read low 1.01 | locus YAL021C, strain ccr4, active compounds read low 1 | locus YAL026C, strain drs2, active compounds read low 1.01 | locus YAL030W, strain snc1, active compounds read low 0.987 | locus YBL061C, strain skt5, active compounds read low 1 | locus YBR009C, strain hhf1, active compounds read low 0.997 | locus YBR021W, strain FUR4, active compounds read low 0.999 | locus YBR023C, strain chs3, active compounds read low 0.998 | locus YBR171W, strain sec66, active compounds read low 0.984 | locus YBR229C, strain ROT2, active compounds read low 1.01 | locus YBR231C, strain swc5, active compounds read low 0.995 | locus YBR279W, strain paf1, active compounds read low 1.01 | locus YCL011C, strain gbp2, active compounds read low 0.988 | locus YCL016C, strain dcc1, active compounds read low 0.988 | locus YCL029C, strain bik1, active compounds read low 1.04 | locus YCL061C, strain MRC1, active compounds read low 0.998 | locus YCL069W, strain vba3, active compounds read low 0.981 | locus YCR088W, strain abp1, active compounds read low 0.995 | locus YDL005C, strain med2, active compounds read low 0.999 | locus YDL035C, strain GPR1, active compounds read low 1.01 | locus YDL040C, strain nat1, active compounds read low 0.995 | locus YDL074C, strain BRE1, active compounds read low 1.01 | locus YDL101C, strain DUN1, active compounds read low 1.02 | locus YDL134C, strain PPH21, active compounds read low 1.02 | locus YDL185W, strain tfp1, active compounds read low 1.02 | locus YDL192W, strain arf1, active compounds read low 1.02 | locus YDR001C, strain nth1, active compounds read low 0.994 | locus YDR069C, strain doa4, active compounds read low 1 | locus YDR101C, strain arx1, active compounds read low 1.01 | locus YDR137W, strain rgp1, active compounds read low 1 | locus YDR150W, strain NUM1, active compounds read low 1.01 | locus YDR159W, strain sac3, active compounds read low 1.02 | locus YDR162C, strain NBP2, active compounds read low 1.02 | locus YDR195W, strain ref2 1 | locus YDR297W, strain sur2, active compounds read low 0.994 | locus YDR318W, strain mcm21, active compounds read low 1.03 | locus YDR334W, strain swr1, active compounds read low 0.995 | locus YDR335W, strain msn5, active compounds read low 0.996 | locus YDR388W, active compounds read low 1.02 | locus YDR392W, strain spt3, active compounds read low 0.947 | locus YDR502C, strain sam2, active compounds read low 1.01 | locus YEL003W, strain gim4, active compounds read low 0.993 | locus YEL037C, strain rad23, active compounds read low 0.997 | locus YEL061C, strain CIN8 (second series), active compounds read low 0.988 | locus YEL061C, strain CIN8, active compounds read low 1.01 | locus YER015W, strain faa2, active compounds read low 1 | locus YER016W, strain bim1, active compounds read low 1 | locus YER110C, active compounds read low 1.03 | locus YER111C, strain swi4, active compounds read low 1.01 | locus YER155C, strain BEM2 (second series), active compounds read low 0.994 | locus YER155C, strain BEM2, active compounds read low 0.998 | locus YER167W, strain BCK2, active compounds read low 1.01 | locus YFR010W, strain ubp6, active compounds read low 0.997 | locus YGL078C, strain dbp3, active compounds read low 1.02 | locus YGL086W, strain mad1, active compounds read low 1.01 | locus YGL167C, strain pmr1, active compounds read low 0.999 | locus YGL173C, strain kem1, active compounds read low 1.01 | locus YGL227W, strain vid30, active compounds read low 0.988 | locus YGL240W, strain doc1, active compounds read low 1 | locus YGL248W, strain PDE1, active compounds read low 1.01 | locus YGL253W, strain hxk2, active compounds read low 0.994 | locus YGR078C, strain PAC10, active compounds read low 1.01 | locus YGR135W, strain pre9, active compounds read low 1.02 | locus YGR229C, strain SMI1, active compounds read low 0.999 | locus YGR252W, strain gcn5, active compounds read low 0.994 | locus YHR013C, strain ard1, active compounds read low 0.984 | locus YHR027C, strain rpn1, active compounds read low 0.999 | locus YHR030C, strain SLT2, active compounds read low 1.01 and 1.04 | locus YHR079C, strain IRE1 (second series), active compounds read low 1.02 | locus YHR079C, strain IRE1, active compounds read low 0.999 | locus YHR094C, strain hxt1, active compounds read low 1.02 | locus YHR129C, strain ARP1, active compounds read low 1.01 | locus YHR142W, strain chs7, active compounds read low 0.979 | locus YHR200W, strain rpn10, active compounds read low 1.02 | locus YIL066C, strain RNR3, active compounds read low 1.01 | locus YIL073C, strain SPO22, active compounds read low 1.06 | locus YIL125W, strain kgd1, active compounds read low 1.01 | locus YIR030C, strain dcg1, active compounds read low 1.02 | locus YJL092W, strain hpr5, active compounds read low 0.993 | locus YJL095W, strain BCK1 (second series), active compounds read low 0.995 | locus YJL095W, strain BCK1, active compounds read low 1.04 | locus YJL115W, strain asf1, active compounds read low 0.999 | locus YJL129C, strain trk1, active compounds read low 1 | locus YJL134W, strain LCB3, active compounds read low 1.01 | locus YJL154C, strain vps35, active compounds read low 0.991 | locus YJL164C, strain tpk1, active compounds read low 0.999 | locus YJL166W, strain qcr8, active compounds read low 0.986 | locus YJL168C, strain set2, active compounds read low 1.02 | locus YJL187C, strain SWE1 (second series), active compounds read low 1.02 | locus YJL187C, strain SWE1, active compounds read low 0.997 | locus YJR043C, strain POL32, active compounds read low 1.01 | locus YJR066W, strain TOR1, active compounds read low 0.966
